SARS PLP yeast: inhibitors of SARS-CoV papain-like protease in yeast; S. cerevisiae expressing SARS-CoV PLpro, growth rescue; Potency, µM (highest dose often 32.9 µM), inactives show at the top dose activity, positive = growth rescue, hits mostly activators; hit rate 0.19% among 330,000; AID 485353; calls by dose curve; note: potency is the fitted concentration of half-maximal effect; 0% is about no effect; nearly all actives have a fitted effect of over 55% in size
AmpC no deterg: AmpC beta-lactamase inhibition without detergent; AmpC nitrocefin hydrolysis, absorbance 480 nm, 0.0001% Triton; Potency, µM (highest dose often 57.1 µM), for inactives: top-dose activity change, negative = inhibition, most hits filed as inhibitors; hit rate 0.52% among 330,000; AID 485341;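 note: potency is the fitted concentration of half-maximal effect; plate controls were no compound for no effect and no enzyme for full effect; nearly all actives have a fitted effect of over 20% in size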
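20 mM phosphate pH 7.0 + 0.01% (detergent screen) or 0.0001% Triton X-100; 5.3 nM AmpC reagent; cpd preinc 15 min RT; nitrocefin (800 uM stock) to start; A480 q20 s × 4 min; Activity was normalised to no-enzyme and no-compound control wells.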
Giardia FBPA inh: blocks Giardia fructose-bisphosphate aldolase activity. A8B2U2. purified Giardia FBPA. Potency, µM (highest dose often 59.6 µM), for the others: at the highest dose activity, negative = inhibition, usual class: inhibitors. hit rate 0.71% among 290,000. AID 2451; note: potency is the fitted concentration of half-maximal effect; % is set by controls: 0 for no effect and ±100 for the full control effect; nearly all actives have a fitted effect of over 55% in size
Target sequence (A8B2U2 whole entry, looked up): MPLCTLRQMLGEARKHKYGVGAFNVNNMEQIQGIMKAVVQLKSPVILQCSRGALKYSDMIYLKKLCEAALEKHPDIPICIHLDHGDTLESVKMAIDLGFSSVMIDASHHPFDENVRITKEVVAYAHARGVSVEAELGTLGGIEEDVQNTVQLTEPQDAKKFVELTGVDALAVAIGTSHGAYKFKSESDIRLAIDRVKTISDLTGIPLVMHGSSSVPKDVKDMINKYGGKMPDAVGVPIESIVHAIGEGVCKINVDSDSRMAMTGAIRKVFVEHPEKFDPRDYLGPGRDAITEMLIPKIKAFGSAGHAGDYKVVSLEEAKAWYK
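Giardia FBPA (40 nM reagent) was preincubated 10 min at RT with compound (up to 57.5 uM final), then substrate plus GAPDH/TPI/NAD/arsenate coupling system with diaphorase/resazurin was added; resorufin fluorescence (525/598 nm) was read after 20 min.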
NS1 inh: influenza NS1 inhibition. hit rate 0.4% among 270,000. Potency, µM (titrated, usually from 46.1 µM), inactives show top-dose activity, positive = more growth; calls by dose curve; note: potency is the fitted concentration of half-maximal effect; actives are rising curves; nearly all actives have a fitted effect of over 50% in size
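Recovery from NS1-induced slow growth read by OD600 in budding yeast switched to galactose assay medium (pH 6.0, -URA) at 1:100 dilution. Compound 23 nl per well; the matching strain lacking NS1 serves as control.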
AmpC inh detg: inhibitors of E. coli AmpC beta-lactamase with detergent; AmpC hydrolysis of nitrocefin, absorbance 480 nm, 0.01% Triton; Potency, µM (top dose mostly 114 µM), inactives show top-dose activity change, negative = inhibition, actives largely listed as inhibitors; hit rate 0.041% among 370,000; AID 485294;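 note: potency is the fitted concentration of half-maximal effect; 0% = no-compound wells and -100% = no-enzyme wells; nearly all actives have a fitted effect of over 25% in size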
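20 mM phosphate pH 7.0 + 0.01% (detergent screen) or 0.0001% Triton X-100; 5.3 nM AmpC reagent; cpd preinc 15 min RT; nitrocefin (800 uM stock) to start; A480 q20 s × 4 min; Activity was normalised to no-enzyme and no-compound control wells.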
Flu NS1 inh: influenza NS1 function inhibition validation; shares compounds with NS1 inh; influenza NS1 function cell assay, 15-point titration; activity change, negative = inhibition, % at 32.9 µM; 1,400 tested, under 10 active; AID 492980; calls by dose curve; note: 0% is about no effect
PR8 titer: influenza virus titer reduction, NS1 project; hit rate 30% among 95; shares compounds with NS1 inh; AID 504647; MDCK infected influenza A/PR/8/34, virus titer TCID50; hits give low values; virus titer (log TCID50), log10 TCID50 at 5 µM; call rule not given here
Numbers without * were called inactive; ? = inconclusive; . = no result given. The list is not random: actives were taken first. Their share in the collection is about 1.4%. Unless noted, calls come from the whole dose curve; as a rule, active = well fitted curve in the direction sought with a large enough effect; inconclusive = small, poorly fitted or top-dose-only effect, or another doubt; inactive = no such curve, though single readings can be large; an effect the other way counts as inactive or inconclusive.

SMILES	SARS PLP yeast	AmpC no deterg	Giardia FBPA inh	NS1 inh	AmpC inh detg	Flu NS1 inh	others
CCOC(=O)C1=C(c2ccccc2)NC(SCC(=O)Nc2ccc(C)cc2)=C(C#N)C1c1ccco1 (stereo not given)	.	.	-13%	-33%	-4%	.
COCC(C)N=C1NN=C(c2c[nH]c3ccccc23)CS1 (stereo not given)	13%	-38%	2%	?	-4%	-2
O=S(=O)(Nc1ncccn1)c1ccc(-n2cnnn2)cc1	0%	-11%	1%	-3%	-4%	.
CCOc1ccc(OCC)c(NS(=O)(=O)c2cccc3nsnc23)c1	-1%	-10%	-20%	?	-4%	3
NNC(=O)CN1C(c2ccccc2Br)=Nc2ccc(Br)cc2C1c1ccccc1 (stereo not given)	16%	166%	?	4.5µM*	13%	-2	PR8 titer=8.3
CC1(C)NC(=O)N(CCSc2ccc(Cl)cc2)C1=O	1%	31%	-4%	-6%	-4%	.
C/C(CC(=O)N(C(C)C)C(C)C)=N\NC(=O)COc1ccc(Br)cc1Br	-2%	45%	6%	11µM*	-12%	?
CN(C)/C=C1\SC(=S)N(c2ccc(Br)cc2)C1=O	-4%	-44%	-1%	?	0%	-10
CCOC(=O)c1ccc(S(=O)(=O)NCC(c2ccc(N(C)C)cc2)c2c[nH]c3ccccc23)cc1 (stereo not given)	-19%	-32%	-3%	8.9µM*	-15%	?
Cc1ccc(/C=C2\SC(N3CCN(C(c4ccccc4)c4ccccc4)CC3)=NC2=O)o1	-36%	-11%	?	11µM*	-5%	?
Cc1cc(N2C(=O)CC(N3CCN(c4ccc(C(=O)c5cccs5)cc4)CC3)C2=O)no1 (stereo not given)	-6%	0.5µM*	-1%	-32%	0%	.
COc1ccc(/C=N/NC(N)=S)cc1	27%	-22%	?	-8%	0%	.
CC(C)CNS(=O)(=O)c1ccc(CCC(=O)N2CCN(c3ccc(F)cc3)CC2)cc1	0%	68%	5%	1%	-3%	.
CC1CC(C)CN(S(=O)(=O)N2CCC(C(=O)NCCc3ccccc3)CC2)C1 (stereo not given)	1%	-2%	0%	?	?	-6
CC(=O)Nc1ccc(/C(C)=N/Nc2nc(Nc3cccc4ccccc34)nc(N3CCOCC3)n2)cc1	8%	96%	-1%	4.5µM*	3%	?
Cc1nn(C)c(C)c1C(C)NC(=O)c1cc(COc2cncc(Cl)c2)on1 (stereo not given)	?	27%	2%	-3%	1%	.
Cc1ccc(-c2ccc(CCC(=O)O)n2CC(=O)O)cc1	6%	-4%	23%	11µM*	4%	11
CC1=C(C(=O)N2CCCC(N3CCN(c4ccccc4C)CC3)C2)OCCO1 (stereo not given)	17%	92%	-2%	2.5µM*	-9%	1
CCN(CC)C(=O)CSc1nnc(-c2ccccc2)n1N	6%	-7%	13%	6.3µM*	-10%	10
COc1ccc(CCNC(=O)c2ccccc2NS(=O)(=O)c2cc(C(=O)O)ccc2OC)cc1	1%	-28%	-9%	?	-9%	2
COc1ccc(/C=C(/NC(=O)c2ccccc2)C(=O)N2CCOCC2)cc1OC	0%	-14%	-8%	?	-4%	3
Cc1ccc(S(=O)(=O)N2CC(=NN=C(N)N)C2)cc1	1%	-14%	4%	-4%	0%	.
Cc1cccc(Nc2nnc(SC/C(O)=C(\C#N)c3nc4ccccc4[nH]3)s2)c1	1%	-22%	-10%	13µM*	4%	11
O=C(Nc1cc(C(F)(F)F)ccc1N1CCOCC1)c1ccncc1	1%	24%	.	.	.	.
